High-throughput results from PubChem BioAssay.
A selection: hits, their analogues and other compounds. The true share with any hit is near 9%.
KinaseGlo FLuc: blocks Kinase-Glo luciferase, a counter-screen artifact. Q27757. Kinase-Glo luciferase, ATP luminescence, 8 min. Potency, µM (series often up to 38.3 µM), usual class: inhibitors. hit rate 0.28% among 200,000; also: nearly all actives have a fitted effect of over 60% in size
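Compounds were added to a substrate mix at pH 7.2 (50 mM imidazole, 10 uM ATP, within the enzyme's linear range), followed by Kinase-Glo detection reagent; luminescence was measured after 8 minutes at ambient temperature.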
Lamin A splicing: changes lamin A minigene splicing in HeLa cells. HeLa LMNA splicing GFP/RFP minigene ratio, 48 h. Potency, µM (titrated, usually from 46.1 µM), actives largely listed as inhibitors. hit rate 0.01% among 200,000. AID 1487; active = well fitted inhibition curve with a large enough effect in the signal ratio, with a control signal flat, not every such curve was filed as active; inconclusive = small, poorly fitted or top-dose-only effect, or effect the other way, or a change in a side signal; the % refers to the signal ratio
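S3 HeLa cells stably expressing lamin A-EGFP splicing minigene plus DsRed2, 600 cells/well, 48 h compound exposure at 37C. Laser-scanning cytometry; analysed as GFP (500-530 nm)/RFP (575-640 nm) total intensity ratio; 0.5% DMSO vehicle.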
HPGD block: blocks human HPGD enzyme activity | P15428 | purified HPGD, NADH fluorescence kinetic, PGE2 substrate | Potency, µM, most hits filed as inhibitors | hit rate 4.3% among 150,000 | AID 894; active = well fitted inhibition curve with a large enough effect, not every such curve was filed as active; inconclusive = small, poorly fitted or top-dose-only effect, or another doubt; inactive = no such curve, though single readings can be large or run the other way
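NADH formation kinetics: reaction with 30 uM PGE2 and 1 mM NAD+ (final), 20 nM enzyme, Tris-HCl pH 8 with Tween 20, after 15 min compound preincubation at room temperature. Fluorescence change, last versus first of five reads.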
IMPase Li cell: cell-permeable IMPase inhibitors with lithium potentiation. CHO-M1 cells, IP1 TR-FRET (IP-One), carbachol + lithium. Potency, µM (doses to about 59.4 µM), hits mostly inhibitors. hit rate 0.35% among 210,000. AID 1457;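 also: IP1 builds up when IMPase is blocked and the TR-FRET signal falls; nearly all actives have a fitted effect of over 50% in size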
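IP1 accumulation measured by competitive TR-FRET in lysed CHO-M1 cells after 30 min compound exposure at 37C, with a small lithium addition to potentiate weak responses. Hill-equation AC50 from ratio and donor-channel data.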
ALDH1A1 block: blocks purified human ALDH1A1 activity. Purified ALDH1A1, NADH fluorescence, propionaldehyde substrate. Potency, µM (series often up to 75.3 µM), actives largely listed as inhibitors. hit rate 7.3% among 220,000. AID 1030; active = well fitted inhibition curve with a large enough effect, not every such curve was filed as active; inconclusive = small, poorly fitted or top-dose-only effect, or another doubt; inactive = no such curve, though single readings can be large or run the other way
Target sequence (P00352 whole entry, looked up): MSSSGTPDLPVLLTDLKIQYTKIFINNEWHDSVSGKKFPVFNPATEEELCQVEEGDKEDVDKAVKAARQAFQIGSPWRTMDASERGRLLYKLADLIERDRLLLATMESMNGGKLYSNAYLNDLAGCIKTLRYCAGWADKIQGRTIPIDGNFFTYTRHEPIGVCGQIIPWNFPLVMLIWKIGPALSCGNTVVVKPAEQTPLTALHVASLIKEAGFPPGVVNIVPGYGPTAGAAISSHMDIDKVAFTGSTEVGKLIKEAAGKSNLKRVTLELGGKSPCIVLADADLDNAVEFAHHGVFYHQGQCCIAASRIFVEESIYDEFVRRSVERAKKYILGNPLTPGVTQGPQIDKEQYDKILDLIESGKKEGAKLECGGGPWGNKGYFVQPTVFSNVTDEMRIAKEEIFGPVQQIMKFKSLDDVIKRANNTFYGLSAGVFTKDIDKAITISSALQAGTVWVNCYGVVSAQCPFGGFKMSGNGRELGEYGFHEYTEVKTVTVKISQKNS
Hits are given with their value; 0 = inactive; ? = inconclusive; - = not tested or not shown; [ ] = remark or other dose. Unless noted, calls follow the shape of the dose curve; as a rule, active = well fitted curve in the direction sought with a large enough effect; inconclusive = small, poorly fitted or top-dose-only effect, or another doubt; inactive = no such curve, though single readings can be large; an effect the other way counts as inactive or inconclusive.

SMILES	KinaseGlo FLuc	Lamin A splicing	HPGD block	IMPase Li cell	ALDH1A1 block
CCOc1ccccc1C(=O)N1CCC(n2nnc3cc(C)ccc32)CC1	-	0	-	-	0
Cc1ccc(/C=C2\SC(=S)N(C3CCS(=O)(=O)C3)C2=O)cc1 (stereo not drawn)	0	-	-	0	0
CCC(O)CC(C(=O)NNc1ccccc1)C(=O)NNc1ccccc1 (stereo not drawn)	0	?	-	0	?
Clc1ccc2[nH]cc(-c3nnnn3-c3ccc4ccccc4c3)c2c1	0	0	0	0	9.5µM
CC(=O)NC(=S)NNC(=O)CCc1ccccc1	0	-	-	0	20µM
Oc1cccc(Nc2cc(-c3ccccc3)ncn2)c1	-	0	-	-	-
COC(=O)c1c(-c2cccc(C)c2)csc1N	0	0	0	0	0
O=C(CC(SCCO)c1ccc(F)cc1)c1ccco1 (stereo not drawn)	0	?	0	0	28.2µM
COc1ccc(CNC(=O)c2csnn2)cc1	0	0	0	0	25.1µM
O=C(CCS(=O)(=O)c1ccc(Cl)cc1)NCCc1c[nH]c2ccccc12	0	0	-	0	28.2µM
S=C(NCc1ccccn1)Nc1ccccc1	0	0	0	0	0
CCOc1ccc(NC(=O)c2c(NCc3cccnc3)sc3c2CCC(C)C3)cc1 (stereo not drawn)	-	0	-	-	-
Cn1ccc2cc(NC(=O)Nc3cccnc3)ccc21	0	-	0	0	0
Cc1cccc(Nc2n[nH]c(=S)s2)c1C	0	0	10µM	0	3.55µM
N#C/C(=C\c1c(N2CCCCCC2)nc2ccccn2c1=O)C(=O)NCc1ccco1	-	-	-	-	13µM
CCCCC/C=C\C=C\[C@H](O)CCCCCCCC(=O)O	-	-	-	0	0
O=S(=O)(c1ccccc1)c1cnc(-c2ccccc2)nc1N1CCCC1	-	-	-	0	?
COC(=O)C(/C=N/OCc1ccc([N+](=O)[O-])cc1)NC(=O)c1cccc(Cl)c1 (stereo not drawn)	0	0	0	0	1.4µM
CC(C)c1nnc(NC(=O)C2CCN(c3cnccn3)CC2)s1	0	0	0	0	32µM
NNC(=O)c1ccc(OCc2nc3ccccc3[nH]2)cc1	0[7.66 µM]	-	0	0	?
CC1(C)Cc2c(C#N)c(N)sc(=S)c2CO1	0	0	0	?	11µM
COc1ccc(NC(=O)/C=C/c2ccco2)cn1	0	?	-	0	7.08µM
CC(C(=O)NCc1ccco1)n1cc([N+](=O)[O-])cn1 (stereo not drawn)	0	0	-	0	0
CSC1=N/C(=C\c2ccccc2Cl)C(=O)N1N(C)C	-	-	-	-	17.8µM
Oc1ccc(Nc2nc(-c3ccc(O)cc3)cs2)cc1	0	?	?	0	22µM
SMILES	KinaseGlo FLuc	Lamin A splicing	HPGD block	IMPase Li cell	ALDH1A1 block
NSc1nc(N)c2nc(-c3ccccc3)c(-c3ccccc3)nc2n1	0	-	-	0	14µM
O=C(CN1C(=O)NC2(CCSC2)C1=O)NCc1ccccc1 (stereo not drawn)	0	?	-	0	0
O=C1C2CC=CCC2C(=O)N1c1ccc(N2CCN(c3ccccn3)CC2)c([N+](=O)[O-])c1 (stereo not drawn)	0	-	-	0	17.8µM
COc1ccc(NC(=O)c2ccc(-c3ccc([N+](=O)[O-])cc3)o2)cc1	0	?	-	0	2.2µM
Cc1cccc(C2NC(c3cccc(C)c3)C([N+](=O)[O-])C(C)(C)C2[N+](=O)[O-])c1 (stereo not drawn)	0	?	0	0	0
Cc1ccc(N=Nc2c(=O)[nH]n3c(=O)cc(C)[nH]c23)cc1	?	0	20µM	0	?
COc1cc(OC)cc(N(C(=O)c2ccco2)C(C(=O)NC2CCCC2)c2ccc(N(C)C)cc2)c1 (stereo not drawn)	0	0	0	0	?
CSc1sc(C(=O)NC(=O)NCc2ccncc2)c(C)c1-c1ccon1	-	?	-	-	0
COc1ccc(S(=O)(=O)N2CCSC2c2ccccc2)cc1 (stereo not drawn)	0	?	0	0	25µM
O=C(O/N=C/c1ccc2c(c1)OCO2)c1ccccc1Cl	11µM	0	?	0	?
N#Cc1ccc(NC(=O)CCc2ccc(S(=O)(=O)N3CCOCC3)cc2)cc1	0	0	0	0	?
CC(Oc1ccccc1F)C(=O)/C=C/N(C)C (stereo not drawn)	0	?	28µM	0	0
CCn1c(/C=C2\C(=O)N(C)c3ccccc32)nc2ccccc2c1=O	0	?	0	0	?
CCOC(=O)Nc1sc(C)c(C)c1C(=O)OCC	0	0	0	0	0
O=C1CCCC(=O)C1=Cc1c[nH]c2ccccc12	0	?	22µM	0	?
COc1ccc(Cn2nnnc2C(c2cc(OC)ccc2OC)N2CCC(C(N)=O)CC2)cc1 (stereo not drawn)	0	?	0	0	14µM
CCCCn1c(SCc2ccc(Cl)cc2)nc2c1c(=O)[nH]c(=O)n2C	0	0	?	0	28.2µM
CCn1nnc(NC(=O)c2cccnc2)n1	0	0	25µM	0	0
CC(C)C(=O)Nc1ccc(C(=O)N2CCCCCC2)cc1	0	0	2µM	0	0
Nc1nnc(SC2CC(=O)N(c3ccccc3)C2=O)s1 (stereo not drawn)	0	0	32µM	0	3.5µM
O=S(=O)(NN1CCOCC1)c1ccc(Cl)s1	0	0	-	0	?
Cc1c(NC(=S)NC(=O)c2sc3ccccc3c2Cl)cccc1C(=O)O	0	0	-	0	25µM
O=C(CN1CCN(c2ccccc2F)CC1)Nc1ccccc1F	0	?	0	0	20µM
O=C(CCNc1cc(Cl)cc(Cl)c1)c1cccs1	0	?	0	0	1.58µM
CCCCCn1c(Sc2nc3ccccc3s2)nc2c1c(=O)[nH]c(=O)n2C	0	?	0	12.6µM	?
SMILES	KinaseGlo FLuc	Lamin A splicing	HPGD block	IMPase Li cell	ALDH1A1 block
O=C(c1cnccn1)N1CCN(S(=O)(=O)c2ccc3ccccc3c2)CC1	0	?	0	0	0
Nc1nc(SCc2ccccc2Cl)[nH]c(=O)c1-c1ccccc1	0	?	0	0	0
Cc1cc(C)n2nc(SCC(=O)Nc3c(C)n(C)n(-c4ccccc4)c3=O)nc2n1	0	0	0	0	0
CC1CCC2C(=O)N3C(CCC(C)[C@H]3c3ccccc3Br)C(=O)N2C1c1ccccc1Br (stereo partly drawn)	-	-	-	-	0[13.5 µM]
COc1ccc(Oc2nnnn2-c2ccccc2)cc1	0	0	0	0	7.9µM
Cc1noc(/C=C/c2nn(C)cc2Cl)c1[N+](=O)[O-]	-	-	-	-	8.9µM
Nc1ncc(S(=O)(=O)NCc2ccccc2F)cn1	-	0	-	-	-
CO[C@H]1COC(=O)[C@@H](C)COC(=O)[C@@H](OCc2ccccc2)/C=C\[C@@H]1C	-	-	-	-	0[13.5 µM]
